Compound activity deposited in PubChem BioAssay by several laboratories.
TIM10 inh – growth inhibitors of TIM10 yeast strain; S. cerevisiae TIM10 strain growth, BacTiter-Glo luminescence, 24 h; inhibition, % at 10 µM; 330,000 tested, 1.4% active;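 active means inhibition of 40% or more at the single tested concentration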;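 further: wild-type TIM10 isogenic control strain grown at permissive 25 °C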
SKKanGAS inh – SKKanGAS growth inhibition. S. pyogenes SKKanGAS, kanamycin growth, BacTiter-Glo, 6 h. inhibition, % at 7.5 µM. 300,000 tested, 1.3% active;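 active means mean replicate score, as percent of positive control median, at least 50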;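 further: strain carries kanamycin resistance gene driven by streptokinase promoter and grows in 40 µg/ml kanamycin; loss of luminescence reflects streptokinase promoter inhibition or plain growth inhibition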
tim10-1 inh – inhibits growth of tim10-1 mutant yeast | 330,000 tested, 2.2% active | S. cerevisiae tim10-1 ts strain growth, BacTiter-Glo, 24 h | AID 463190 | inhibition, % at 20 µM;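 active means inhibition of at least 40%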;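 further: mutant grown at 25 °C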
NLRP3 yeast inh – blocks the NALP3 inflammasome reconstituted in yeast; AID 2825; 330,000 tested, 0.39% active; inhibition, % at 10 µM; Yeast reconstituted NLRP3/ASC/caspase-1, beta-gal luminescence, 24 h;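 active means inhibition of 50% or more; inactive means inhibition below 50%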
NALP1 inh – blocks the NALP1 inflammasome reconstituted in yeast; S. cerevisiae NALP1/ASC/caspase-1 growth, X-gal OD620, 72 h; inhibition, % at 10 µM; 280,000 tested, 0.61% active; AID 2071; in the data active means inhibition mostly above about 24%, no sharp cut-off; inactive means mostly below about 32%
tim23-1 inh – tim23-1 yeast growth inhibition; S. cerevisiae tim23-1 growth, BacTiter-Glo luminescence, 24 h; 330,000 tested, 1.3% active; inhibition, % at 20 µM;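 active means growth inhibition of the mutant yeast at or above 50%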;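 further: temperature-sensitive mutant grown at 25 °C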
tim10-1 conf – tim10-1 yeast growth inhibition, confirmed. shares compounds with tim10-1 inh. S. cerevisiae tim10-1 ts strain growth, BacTiter-Glo, 24 h. inhibition, % at 20 µM. 7,400 tested, 56% active. AID 463213;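 active means inhibition of yeast growth at or above a set limit in either of two repeat tests at 20 µM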;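 further: tim10-1 mutant grown at permissive 25 °C to find synthetic lethal compounds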
Hits are given with their value; i = inactive; nt = no result shown. Compounds with a hit are over-represented: about 4.9% of the library has one in this group of screens.

SMILES	TIM10 inh	SKKanGAS inh	tim10-1 inh	NLRP3 yeast inh	NALP1 inh	tim23-1 inh	tim10-1 conf
C[C@]12CCC(=O)C[C@@H]1CC[C@@H]1[C@@H]2CC[C@]2(C)C=CC[C@@H]12	i	i	52	i	i	i	70
CN1CCN(C(=O)CCCN2C(=O)/C(=C/c3cccc(Br)c3)SC2=S)CC1	i	i	i	i	i	i	nt
CCCC(=O)Nc1ccc2c(c1)nc1n2CCN(CCOC)C1	i	i	i	i	i	i	nt
Cc1[nH]c2ccccc2c1C(C[N+](=O)[O-])c1cccc(O)c1 (stereo not given)	i	i	i	i	i	i	nt
CC1=Nc2ccccc2/C1=C\c1nc(-c2ccc(F)cc2)oc1O	i	81	53	i	i	i	i
CCOC(=O)/C(C#N)=C\c1cn(C)c2ccccc12	i	i	41	i	i	i	i
Cc1cccc(C)c1NC(=O)CN(C)C(=O)CSC(=S)N1CCCC1	i	i	i	i	nt	i	nt
CC1CCN(C(=O)c2ccc3c(c2NCCO)C(=O)c2ccccc2C3=O)CC1	i	i	42	i	i	i	i
c1ccc(-c2ccc(-c3ccncn3)cc2)cc1	i	i	i	i	nt	i	nt
CCn1ncc(/C=C/C(=O)c2ccccc2)c1C	i	i	46	i	i	i	i
O=c1ncc(F)c[nH]1	nt	i	nt	nt	nt	nt	nt
Cc1ccc2ccc3cccnc3c2n1	nt	i	nt	nt	nt	nt	nt
COc1ccccc1N1C(=O)CC(N2CCN(c3ccc([N+](=O)[O-])cc3)CC2)C1=O (stereo not given)	i	i	i	i	i	i	nt
COc1ccccc1N1CCN(C(=O)CCNS(=O)(=O)c2cc(Br)cnc2N)CC1	i	i	i	i	i	i	nt
CC(/C=C/c1cccc([N+](=O)[O-])c1)=N/NC(=O)c1cccnc1	i	i	40	i	i	i	i
CCc1nonc1NC(=O)c1oc2ccc(F)cc2c1C	i	i	i	i	i	i	nt
CCN(C(=O)c1cccc(S(=O)(=O)N(C)C)c1)C12CC3CC(CC(C3)C1)C2	i	i	41	i	i	i	i
O=C(CC(O)CCc1ccccc1)c1ccc(O)cc1 (stereo not given)	i	nt	i	i	nt	i	nt
CCc1ccc(/C=C/C(=O)c2c(C)cc(C)[nH]c2=O)cc1	i	i	45	i	nt	i	38
O=C(COC(=O)c1cc(S(=O)(=O)N2CCCC2)ccc1O)NCCc1ccccc1	i	nt	i	i	nt	i	nt
O=C(NC(=S)Nc1ncc(Br)cc1Br)c1cncc(Br)c1	i	i	40	i	i	i	i
COc1ccc2sc(-c3ccc(S(C)(=O)=O)cc3)c(C#CCO)c2c1	i	nt	43	i	nt	i	41
COc1ccc(-c2cc3nc(-c4ccccc4)cc(N4CCC(O)CC4)n3n2)cc1	i	i	40	i	i	i	i
Nc1nc(-c2ccccc2)cc(-c2ccccc2O)n1	i	i	43.0	i	i	i	i
COc1ccc(C(CNC(=O)c2oc3ccc(Cl)cc3c2C)N2CCCCC2)cc1 (stereo not given)	i	i	47	i	i	i	i
SMILES	TIM10 inh	SKKanGAS inh	tim10-1 inh	NLRP3 yeast inh	NALP1 inh	tim23-1 inh	tim10-1 conf
CCOC(=O)CS(=O)(=O)c1ccccc1	i	i	i	i	i	i	nt
CN(CCCC(=O)O)c1ccc(N=Nc2ccc([N+](=O)[O-])cc2)cc1	i	i	54	i	nt	i	45
O=[N+]([O-])c1cccnc1NCCNc1ncc(C(F)(F)F)cc1Cl	i	i	41	i	i	i	i
N#C/C(=C/c1ccc(O)cc1)C(=O)NCc1ccc(Cl)cc1	i	i	i	i	i	i	nt
CC(=O)Nc1ccc(/C=N/Nc2nc3ccccc3s2)cc1	nt	i	nt	nt	i	nt	nt
N#C/C(=C\c1c[nH]c2ccc(Br)cc12)c1ccccn1	i	51	48	i	i	i	35
COc1ccc2c(c1)/C(=N/OC(=O)c1cccs1)CCC2	i	i	52	i	i	i	41
Cc1ccccc1N1CCN(S(=O)(=O)c2nnc(NC(=O)c3ccc(F)cc3)s2)CC1	i	i	i	i	i	i	nt
CC(OC(=O)c1cc(S(=O)(=O)N2CCOCC2)ccc1Br)C(=O)N1CCOCC1 (stereo not given)	i	nt	i	i	nt	i	nt
